According to PubChem BioAssay AID1159580 (chemical genetic matrix, 2015):
Several values for one entry are separate records, joined by “and”; a condition that tells them apart may be missing. Equal entries are not always repeated. The whole screen tested about 5,500 compounds, of which about 2,000 (36%) were called active. Another 18% or so got no clear call; they are omitted. Cut-off read from the data, not from the text of the source: active = normalized growth mostly below about 0.91 (no sharp cut-off); inconclusive = no clear call, values can overlap the other calls; inactive = mostly above about 0.92. This is one part of the list.

Experiment: chemical genetic growth profiling, strain panel (AID 1159580);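 note: tested at 20 µM; growth read once vehicle control cultures reached saturation at 30 °C; 1 = growth at the plate median or of vehicle wells; lower values mean less growth of the strain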
Conditions: S. cerevisiae deletion strains, growth OD

Measured: normalized growth

OC[C@@H]1CCCN2CCCC[C@H]12
inactive: locus YAL013W, strain DEP1, active compounds read low 0.983 | locus YAL021C, strain ccr4, active compounds read low 1.05 | locus YAL026C, strain drs2, active compounds read low 1.04 | locus YAL030W, strain snc1, active compounds read low 1.03 | locus YBL061C, strain skt5, active compounds read low 1.03 | locus YBR009C, strain hhf1, active compounds read low 1.01 | locus YBR021W, strain FUR4, active compounds read low 0.998 | locus YBR023C, strain chs3, active compounds read low 1.05 | locus YBR171W, strain sec66, active compounds read low 1.05 | locus YBR229C, strain ROT2, active compounds read low 0.998 | locus YBR231C, strain swc5, active compounds read low 1.03 | locus YBR279W, strain paf1, active compounds read low 1.03 | locus YCL011C, strain gbp2, active compounds read low 1.03 | locus YCL016C, strain dcc1, active compounds read low 1.03 | locus YCL029C, strain bik1, active compounds read low 1.02 | locus YCL061C, strain MRC1, active compounds read low 1.02 | locus YCL069W, strain vba3, active compounds read low 1.04 | locus YCR088W, strain abp1, active compounds read low 1.04 | locus YDL005C, strain med2, active compounds read low 1.03 | locus YDL035C, strain GPR1, active compounds read low 1.01 | locus YDL040C, strain nat1, active compounds read low 1.02 | locus YDL074C, strain BRE1, active compounds read low 1.01 | locus YDL101C, strain DUN1, active compounds read low 1.01 | locus YDL134C, strain PPH21, active compounds read low 0.989 | locus YDL185W, strain tfp1, active compounds read low 1.02 | locus YDL192W, strain arf1, active compounds read low 1.01 | locus YDR001C, strain nth1, active compounds read low 1.02 | locus YDR069C, strain doa4, active compounds read low 1.01 | locus YDR101C, strain arx1, active compounds read low 1.02 | locus YDR137W, strain rgp1, active compounds read low 1.05 | locus YDR159W, strain sac3, active compounds read low 0.961 | locus YDR162C, strain NBP2, active compounds read low 1.01 | locus YDR195W, strain ref2 1.02 | locus YDR297W, strain sur2, active compounds read low 1.01 | locus YDR318W, strain mcm21, active compounds read low 1.01 | locus YDR334W, strain swr1, active compounds read low 1.02 | locus YDR335W, strain msn5, active compounds read low 1.04 | locus YDR388W, active compounds read low 1.01 | locus YDR392W, strain spt3, active compounds read low 0.945 | locus YDR502C, strain sam2, active compounds read low 1.01 | locus YEL003W, strain gim4, active compounds read low 1.04 | locus YEL037C, strain rad23, active compounds read low 1.03 | locus YEL061C, strain CIN8 (second series), active compounds read low 1.02 | locus YEL061C, strain CIN8, active compounds read low 1 | locus YER015W, strain faa2, active compounds read low 1.03 | locus YER016W, strain bim1, active compounds read low 1.02 | locus YER110C, active compounds read low 1.02 | locus YER111C, strain swi4, active compounds read low 1.03 | locus YER155C, strain BEM2 (second series), active compounds read low 1 | locus YER155C, strain BEM2, active compounds read low 0.996 | locus YER167W, strain BCK2, active compounds read low 1 | locus YFR010W, strain ubp6, active compounds read low 1.01 | locus YGL078C, strain dbp3, active compounds read low 1 | locus YGL086W, strain mad1, active compounds read low 1.01 | locus YGL167C, strain pmr1, active compounds read low 1.02 | locus YGL173C, strain kem1, active compounds read low 1.02 | locus YGL227W, strain vid30, active compounds read low 1.03 | locus YGL240W, strain doc1, active compounds read low 1.01 | locus YGL248W, strain PDE1, active compounds read low 0.993 | locus YGL253W, strain hxk2, active compounds read low 1.05 | locus YGR078C, strain PAC10, active compounds read low 1 | locus YGR135W, strain pre9, active compounds read low 0.993 | locus YGR252W, strain gcn5, active compounds read low 0.957 | locus YHR013C, strain ard1, active compounds read low 1.03 | locus YHR027C, strain rpn1, active compounds read low 1.01 | locus YHR030C, strain SLT2, active compounds read low 0.998 and 1.01 | locus YHR079C, strain IRE1 (second series), active compounds read low 1.01 | locus YHR079C, strain IRE1, active compounds read low 1.02 | locus YHR094C, strain hxt1, active compounds read low 1.01 | locus YHR129C, strain ARP1, active compounds read low 1.01 | locus YHR142W, strain chs7, active compounds read low 1.04 | locus YHR200W, strain rpn10, active compounds read low 1.02 | locus YIL066C, strain RNR3, active compounds read low 1.01 | locus YIL073C, strain SPO22, active compounds read low 1.05 | locus YIL125W, strain kgd1, active compounds read low 1.01 | locus YIR030C, strain dcg1, active compounds read low 1.01 | locus YJL092W, strain hpr5, active compounds read low 1.03 | locus YJL095W, strain BCK1 (second series), active compounds read low 1.02 | locus YJL095W, strain BCK1, active compounds read low 1.03 and 1 | locus YJL115W, strain asf1, active compounds read low 1.03 | locus YJL129C, strain trk1, active compounds read low 1.06 | locus YJL134W, strain LCB3, active compounds read low 0.978 | locus YJL154C, strain vps35, active compounds read low 1.02 | locus YJL164C, strain tpk1, active compounds read low 1.02 | locus YJL166W, strain qcr8, active compounds read low 1.02 | locus YJL168C, strain set2, active compounds read low 1 | locus YJL187C, strain SWE1 (second series), active compounds read low 1.02 | locus YJL187C, strain SWE1, active compounds read low 1.04 | locus YJR043C, strain POL32, active compounds read low 0.992
